The text below walks through data of the supplement of paper PMC10849652.

What all share (assay): log2 fold change, soluble protein after heating vs DMSO (PISA); higher = thermal stabilisation; K562 cells, 10 uM, 30 min; active = over 0.2 and 3.5 SD of the protein, either way, in both replicates (recomputed)
Compound in experiment [1]: CC1=C(C=C(C=C1)NC(=O)C2=CC(=CC=C2)C(C)(C)C#N)NC3=CC4=C(C=C3)N=CN(C4=O)C
The method in brief:
(§1)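 For each measurement, 10 μM compound was applied for 30 min to K562 cells at 2×10^6 cells/mL. Aliquots were heated for 3 min across 48°C-58°C, pooled, and extracted in PBS with 0.5% NP-40 at 4°C; the supernatant after 21,000xg for 90 min was soluble protein. This was quantified by TMTpro 16plex LC-MS/MS with channel sums equalised, and thermal stability was reported relative to control samples from duplicates, on a log2 fold-change scale.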

Compound in experiment [2]: CC1=C(C=C(C=C1)NC(=O)C2=CC(=CC=C2)N(C)C)NC(=O)C3=CC=C(C=C3)O
An outline of the steps:
as §1

Compound in experiment [3]: CC1=CC=C(C=C1)SC2=C3C=C(SC3=CN=C2)C(=O)N
The method in brief:
as §1

Compound in experiment [4]: CC1=NC(=CC=C1)C2=C(N=C(N2)C(C)(C)C)C3=CC4=NC=CN=C4C=C3
The method in brief: as §1

Compound in the next experiment: CCCCN(Cc1ccc(C(=O)NO)cc1)C(=O)Nc1ccccc1 [Nexturastat A]
The method in brief:
as §1

Compound in another experiment: CCCS(=O)(=O)Nc1ccc(F)c(C(=O)c2c[nH]c3ncc(-c4ccc(Cl)cc4)cc23)c1F [vemurafenib]
An outline of the steps: as §1

Compound in experiment [5]: CCCS(=O)(=O)Nc1ccc(F)c(C(=O)c2c[nH]c3ncc(Cl)cc23)c1F
An outline of the steps:
as §1

Compound in experiment [6]: CCCc1cc(C)[nH]c(=O)c1CNC(=O)c1cc(-c2ccnc(N3CCN(C)CC3)c2)cc2c1cnn2C(C)C
The method in brief:
as §1

Compound in a further experiment: CCN(CC)Cc1ccc2cc(COC(=O)Nc3ccc(C(=O)NO)cc3)ccc2c1 [givinostat]
An outline of the steps:
as §1

Compound in a further experiment: CCN(CCCOc1ccc2c(Nc3cc(CC(=O)Nc4cccc(F)c4)[nH]n3)ncnc2c1)CCOP(=O)(O)O [barasertib]
The method in brief:
as §1

Compound in experiment [7]: CC[C@@H]1C(=O)N(C)c2cnc(Nc3ccc(C(=O)NC4CCN(C)CC4)cc3OC)nc2N1C1CCCC1
The method in brief:
as §1

Compound in another experiment: CC[C@@H]1C(=O)N(C)c2cnc(Nc3ccc(C(=O)N[C@H]4CC[C@H](N5CCN(CC6CC6)CC5)CC4)cc3OC)nc2N1C(C)C [volasertib]
An outline of the steps:
as §1

Compound in experiment [8]: CC[C@H](C)N1C=C(C2=C(C=C(C=C21)C3=CN=C(C=C3)N4CCNCC4)C(=O)NCC5=C(C=C(NC5=O)C)C)C
An outline of the steps: as §1

Compound in a further experiment: CC[C@H](C)[C@@H](C(=O)N[C@@H]([C@@H](C)O)C(=O)N[C@@H](CC(C)C)C(=O)[C@]1(CO1)C)NC(=O)[C@H]([C@@H](C)CC)N(C)C(=O)C [epoxomicin]
The method in brief: as §1

Compound in experiment [9]: CCn1c(C(=O)N(C2CC2)C2CC2)cc2c3c(ncn3C)c(Nc3cc(C)n(C)n3)nc21
An outline of the steps:
as §1

Compound in experiment [10]: CCn1cc(-c2ccnc3[nH]c(-c4cccc(CN(C)C)c4)cc23)c(-c2ccc(NC(=O)N(C)C)cc2)n1
An outline of the steps:
as §1

Compound in experiment [11]: CN(C)CC(=O)Nc1ccc2[nH]c(=O)c3ccccc3c2c1
The method in brief: as §1

Compound in another experiment: CN(CCOC1=CC=C(C=C1)C[C@H]2C(=O)NC(=O)S2)C3=CC=CC=N3 (racemic) [rosiglitazone]
An outline of the steps:
as §1

Compound in experiment [12]: CN1C2=C(C3=C1C(=O)N(N=C3)CC4=CC(=CC=C4)N)SC(=C2)S(=O)C
The method in brief: as §1

Compound in experiment [13]: CN1CCC(CNc2ccc3ncc(-c4cccc(OC(F)(F)F)c4)n3n2)CC1
An outline of the steps:
as §1

About 7,900 targets were measured; listed, in parts, are those with a hit and a random draw of the rest. About 0.6% of all pairs of compound and target were hits. A number with no mark means an inactive call.

Chain of UniProt Q9BWJ5 (Q9BWJ5 whole entry, looked up): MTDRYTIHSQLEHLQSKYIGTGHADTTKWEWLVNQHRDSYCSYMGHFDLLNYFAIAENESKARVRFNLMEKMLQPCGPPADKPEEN
Chain of UniProt Q9BVS4 (Q9BVS4 whole entry, looked up): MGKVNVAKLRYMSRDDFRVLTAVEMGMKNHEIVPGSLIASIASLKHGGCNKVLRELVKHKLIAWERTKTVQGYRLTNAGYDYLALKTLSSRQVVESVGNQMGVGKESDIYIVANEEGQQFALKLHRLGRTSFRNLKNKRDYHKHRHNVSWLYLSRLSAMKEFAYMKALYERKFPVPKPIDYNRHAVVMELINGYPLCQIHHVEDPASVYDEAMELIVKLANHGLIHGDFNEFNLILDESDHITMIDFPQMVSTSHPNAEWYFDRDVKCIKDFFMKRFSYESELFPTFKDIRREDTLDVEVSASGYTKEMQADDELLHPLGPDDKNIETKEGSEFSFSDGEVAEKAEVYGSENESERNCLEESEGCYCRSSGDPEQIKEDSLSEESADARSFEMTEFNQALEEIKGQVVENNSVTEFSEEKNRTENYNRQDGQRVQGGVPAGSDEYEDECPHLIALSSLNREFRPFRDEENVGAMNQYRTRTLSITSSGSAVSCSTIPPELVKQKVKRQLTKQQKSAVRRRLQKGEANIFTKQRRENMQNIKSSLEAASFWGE
Chain of UniProt P78332 (P78332 whole entry, looked up): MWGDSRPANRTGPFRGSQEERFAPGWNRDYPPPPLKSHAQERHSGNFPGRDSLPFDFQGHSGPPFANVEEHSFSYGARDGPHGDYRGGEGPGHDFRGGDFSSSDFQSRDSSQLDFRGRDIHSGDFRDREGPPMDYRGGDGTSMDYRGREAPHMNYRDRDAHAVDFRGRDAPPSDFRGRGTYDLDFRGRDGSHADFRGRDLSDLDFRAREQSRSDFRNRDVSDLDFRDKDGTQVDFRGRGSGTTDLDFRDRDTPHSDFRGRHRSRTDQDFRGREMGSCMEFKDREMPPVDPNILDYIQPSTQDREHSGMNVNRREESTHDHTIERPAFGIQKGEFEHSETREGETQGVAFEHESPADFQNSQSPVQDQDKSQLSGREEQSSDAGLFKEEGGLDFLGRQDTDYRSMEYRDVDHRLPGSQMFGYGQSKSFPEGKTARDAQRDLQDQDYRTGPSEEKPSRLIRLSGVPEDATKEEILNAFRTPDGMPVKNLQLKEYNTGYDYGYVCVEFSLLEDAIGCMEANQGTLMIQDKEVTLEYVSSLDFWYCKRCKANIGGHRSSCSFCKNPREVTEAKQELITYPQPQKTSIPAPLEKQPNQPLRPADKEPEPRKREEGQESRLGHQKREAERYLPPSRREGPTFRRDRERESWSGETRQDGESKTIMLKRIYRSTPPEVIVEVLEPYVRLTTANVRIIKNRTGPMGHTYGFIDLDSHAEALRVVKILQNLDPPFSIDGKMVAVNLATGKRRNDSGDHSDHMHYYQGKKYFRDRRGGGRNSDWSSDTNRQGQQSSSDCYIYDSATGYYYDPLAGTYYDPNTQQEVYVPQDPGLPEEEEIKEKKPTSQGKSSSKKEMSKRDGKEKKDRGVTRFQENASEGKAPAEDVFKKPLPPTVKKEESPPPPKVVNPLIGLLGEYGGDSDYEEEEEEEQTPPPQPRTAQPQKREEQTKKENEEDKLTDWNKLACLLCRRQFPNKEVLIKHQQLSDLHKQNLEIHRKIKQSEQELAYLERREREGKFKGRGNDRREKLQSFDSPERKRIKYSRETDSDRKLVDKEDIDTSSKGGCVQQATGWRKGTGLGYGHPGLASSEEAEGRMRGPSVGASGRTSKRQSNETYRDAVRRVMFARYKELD
Chain of UniProt Q5TA31 (Q5TA31 whole entry, looked up): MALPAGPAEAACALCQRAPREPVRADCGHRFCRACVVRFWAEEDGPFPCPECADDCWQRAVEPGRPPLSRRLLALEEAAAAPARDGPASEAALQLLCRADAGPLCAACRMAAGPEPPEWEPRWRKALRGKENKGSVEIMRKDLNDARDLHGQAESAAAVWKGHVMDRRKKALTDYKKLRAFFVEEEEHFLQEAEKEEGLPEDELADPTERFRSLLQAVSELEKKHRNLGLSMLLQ
Chain of UniProt P63208 (P63208 whole entry, looked up): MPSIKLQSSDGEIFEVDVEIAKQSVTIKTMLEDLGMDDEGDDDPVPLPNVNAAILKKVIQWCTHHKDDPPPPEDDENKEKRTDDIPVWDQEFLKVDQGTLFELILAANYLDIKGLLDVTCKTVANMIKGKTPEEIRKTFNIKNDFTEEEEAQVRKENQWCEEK
Chain of UniProt P54136 (P54136 whole entry, looked up): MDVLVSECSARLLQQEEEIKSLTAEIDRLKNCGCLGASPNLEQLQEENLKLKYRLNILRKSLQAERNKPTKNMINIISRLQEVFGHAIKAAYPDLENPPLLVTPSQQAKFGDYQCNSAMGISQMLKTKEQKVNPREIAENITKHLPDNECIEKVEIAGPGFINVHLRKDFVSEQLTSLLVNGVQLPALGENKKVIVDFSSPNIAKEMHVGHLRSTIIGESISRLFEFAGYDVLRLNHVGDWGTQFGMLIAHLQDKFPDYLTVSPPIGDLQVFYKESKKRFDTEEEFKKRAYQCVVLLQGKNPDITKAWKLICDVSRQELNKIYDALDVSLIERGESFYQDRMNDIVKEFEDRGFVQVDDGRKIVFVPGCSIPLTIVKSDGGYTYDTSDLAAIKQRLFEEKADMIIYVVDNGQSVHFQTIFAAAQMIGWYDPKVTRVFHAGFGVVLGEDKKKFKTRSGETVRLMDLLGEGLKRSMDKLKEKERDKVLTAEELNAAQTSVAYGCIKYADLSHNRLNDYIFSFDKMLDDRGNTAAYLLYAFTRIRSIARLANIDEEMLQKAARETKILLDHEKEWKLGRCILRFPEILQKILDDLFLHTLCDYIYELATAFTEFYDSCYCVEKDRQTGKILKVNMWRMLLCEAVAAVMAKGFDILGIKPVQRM

With RAVER1 (UniProt E9PAU2), the log2 fold change in experiment [1] is 0.144; in experiment [2] it was -0.075; in [3] it was -0.025; in [4], 0.144; in the experiment with Nexturastat A it was -0.046; in the experiment with vemurafenib, -0.1. Besides, the log2 fold change in experiment [5] was 0.067; in [6] it was 0.293; with givinostat, 0.131; in the experiment with barasertib, 0.099; in experiment [7], -0.222; with volasertib, -1.93 (active). Also, the log2 fold change was 0.13 in experiment [8]; 0.147 with epoxomicin; -0.058 in experiment [9]; -0.006 in experiment [10]; 0.174 in experiment [11]; 0.056 with rosiglitazone. For the same target, the log2 fold change in experiment [12] is -0.007; in experiment [13] it was -0.375.
With RPS5 (UniProt P46782), the log2 fold change was 0.012 in experiment [1]; 0 in experiment [2]; 0.001 in experiment [3]; -0.038 in experiment [4]; 0.126 with Nexturastat A; -0.034 with vemurafenib. In addition, the log2 fold change was -0.066 in experiment [5]; 0.038 in [6]; -0.014 in the experiment with givinostat; -0.1 in the experiment with barasertib; 0.103 in experiment [7]; 0.337 with volasertib. In addition, the log2 fold change is 0.065 in [8]; -0.079 with epoxomicin; 0.025 in experiment [9]; 0.059 in [10]; -0.036 in [11]; -0.073 with rosiglitazone. For the same target, the log2 fold change in [12] was 0.089; in experiment [13], 0.044.
Turning to RIOK2 (UniProt Q9BVS4), the log2 fold change is 0.035 in [1]; 0.006 in experiment [2]; -0.046 in [3]; -0.021 in experiment [4]; 0.178 with Nexturastat A; -0.001 with vemurafenib. Besides, the log2 fold change is -0.007 in [5]; 0.056 in experiment [6]; 0.035 with givinostat; 0 with barasertib; 0.133 in [7]; 0.267 with volasertib. Besides, the log2 fold change was 0.015 in experiment [8]; -0.032 with epoxomicin; 0.019 in [9]; -0.013 in experiment [10]; -0.038 in experiment [11]; 0.014 with rosiglitazone. The log2 fold change is 0.085 in experiment [12] and 0.202 in experiment [13].
Turning to RARS (UniProt P54136), the log2 fold change in experiment [1] is 0.005; in experiment [2], 0.006; in experiment [3] it was -0.011; in experiment [4] it was -0.048; with Nexturastat A, 0.325; with vemurafenib it was -0.018. Further, the log2 fold change in experiment [5] is 0.058; in [6], 0.075; in the experiment with givinostat, 0.016; in the experiment with barasertib it was 0.037; in experiment [7], 0.059; in the experiment with volasertib it was -0.172. Moreover, the log2 fold change is 0.072 in experiment [8]; -0.085 with epoxomicin; -0.099 in [9]; 0.107 in [10]; 0.013 in [11]; 0.034 with rosiglitazone. Further, the values for the log2 fold change in [12] and in [13] were 0.26 and -0.111, respectively.
Consider RNF187 (UniProt Q5TA31), for which the log2 fold change is -0.074 in [1]; -0.102 in [2]; 0.048 in [3]; -0.005 in experiment [4]; 0.085 with Nexturastat A; -0.106 with vemurafenib. Also, the log2 fold change in [5] is 0.039; in experiment [6], 0; in the experiment with givinostat it was 0.036; with barasertib it was 0.041; in experiment [7], 0.155; with volasertib, 0.074. Moreover, the log2 fold change was 0.061 in experiment [8]; 0.15 with epoxomicin; -0.061 in [9]; 0.002 in experiment [10]; 0.24 in experiment [11]; 0.004 with rosiglitazone. Moreover, the figures for the log2 fold change in experiment [12] and in [13] were -0.104 and -0.073, respectively.
Regarding SKP1 (UniProt P63208), the log2 fold change in experiment [1] is 0.095; in experiment [2], 0.048; in [3], 0.094; in experiment [4], 0.017; with Nexturastat A it was -0.052; in the experiment with vemurafenib it was -0.036. Further, the log2 fold change was 0.008 in experiment [5]; -0.032 in [6]; -0.05 with givinostat; -0.021 with barasertib; -0.012 in experiment [7]; -0.02 with volasertib. In addition, the log2 fold change was -0.027 in experiment [8]; 0.034 with epoxomicin; 0.035 in experiment [9]; -0.035 in experiment [10]; -0.019 in [11]; -0.02 in the experiment with rosiglitazone. In addition, the log2 fold change in [12] was -0.126; in experiment [13], 0.244.
For RBM6 (UniProt P78332), the log2 fold change in [1] is -0.009; in experiment [3], -0.056; in [4], 0.092; in experiment [5], 0.031; in experiment [6] it was -0.079; with volasertib, -0.148. The log2 fold change was 0.094 in experiment [8], 0.148 in [10], 0.109 in [12] and 0.175 in experiment [13].
As for SF3B5 (UniProt Q9BWJ5), the log2 fold change was 0.003 in experiment [1]; 0.072 in experiment [3]; 0.111 in experiment [4]; 0.042 in the experiment with Nexturastat A; -0.055 in the experiment with vemurafenib; -0.027 in experiment [5]. Moreover, the log2 fold change was -0.009 in [6]; 0.129 with givinostat; -0.12 in the experiment with barasertib; 0.089 in experiment [7]; -0.14 with volasertib; -0.057 in experiment [8]. The log2 fold change is 0.426 (active) in the experiment with epoxomicin; 0.042 in [9]; 0.035 in [10]; 0.006 in experiment [11]; -0.044 with rosiglitazone; 0.082 in [12]. For the same target, the log2 fold change in experiment [13] is 0.035.
